Each structure is given as a SMILES string. Hit rate of the full screen: of about 120,000 compounds, about 5,300 (4.4%) were called active. Where a call stands in place of a potency, no number is given. Not shown: some 22% with an inconclusive outcome. This is one part of a sample in which actives are shown more often than they occur. Calls come from the whole dose curve; as a rule, active = well fitted inhibition curve with a large enough effect; inconclusive = small, poorly fitted or top-dose-only effect; inactive = no such curve, though single readings can be large or run the other way.
Potency is the fitted concentration of half-maximal effect.

A short description of the assay: qHTS Primary assay for Inhibitors of Plasmodium falciparum Dd2 growth in vitro. Note: nearly all actives have a fitted effect of over 65% in size. The note with it: P. falciparum Dd2 growth, SYBR Green, 72 h; series mostly up to 28.9 µM. The method in brief:
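Infected erythrocytes (Dd2, 0.3% parasitemia, 2.5% hematocrit final) are added to compound in RPMI-1640/Albumax II medium, grown 72 h at 37C in low oxygen, then lysed with saponin/Triton-X containing SYBR Green and read by fluorescence.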
Regarding `Cc1nn(-c2ccc(C(C)C)cc2)c(C)c1[C@@H]1C=C[C@@H](NC(=O)Nc2ccccc2)C1`, the Potency was 11.2 µM (active).
Same read-out and setting: under `CCn1ncc(N2CCCC(CC(=O)NCc3ccc(OC)cc3)C2)cc1=O` (stereo not given) stands “inactive”; under `O=C(NCCc1noc(C2CC2)n1)c1ccc2c(c1)OCO2`, “inactive”; under `CCOc1ccc2c(n1)CCN(C(=O)Nc1ccc(OC)cc1C)C2`, “inactive”.
For the compound `CN(Cc1cccn1C)Cc1ccnn1C`, the Potency result was “inactive”.
Still for that read-out and setting: in the case of `O=C(CN1C(=O)COc2ccc(S(=O)(=O)N3CCOCC3)cc21)N1CCN(c2cccc(Cl)c2)CC1` it was “inactive”; in that of `COc1cccc(NC(=O)CN2C(=O)c3ccccc3Sc3ncccc32)c1`, “inactive”.
Same read-out and setting: in the case of `Cc1ccccc1N(C)C1CN(Cc2cccc3ccccc23)C1` it was 10 µM (active).
The same measure, in the same setting: under `O=C(c1nc2c(o1)CCN(Cc1ccccc1F)CC2)N1CCOCC1` stands “inactive”.
With `COc1ccc(C2Cn3nnc(-c4noc(-c5ccccc5)n4)c3CO2)cc1` (stereo not given), the Potency entry was “inactive”.
For the compound `CCOCCCNC(=O)N1C[C@@H](Oc2cccnc2)C[C@@H]1C(=O)N1CCOCC1`, the Potency entry is “inactive”.
In the case of `Cc1cccc(C(=O)N2CCC(Oc3ccc(-c4noc(C(C)C)n4)cc3)C2)c1` (stereo not given), the activity, negative = inhibition is 27.3% [at 5.79 µM] (inactive).
On the same count and under the same terms, in the case of `CCc1nc(-c2ccc(OC3CCN(C(=O)Cc4c[nH]c5ccccc45)C3)cc2)no1` (stereo not given) it was 2.05% [at 5.79 µM] (inactive).
With `COc1ccc(-n2nc(C)c([C@H]3C=C[C@@H](OC(=O)Nc4cccc(F)c4)C3)c2C)cc1`, the Potency is 10 µM (active).
Same read-out and setting: in the case of `O=C(NC1CCCN(c2cc(-c3ccc(Cl)cc3)[nH]n2)C1)c1ccccc1F` (stereo not given) it was “inactive”.
Still for that read-out and setting: under `COc1ccc(-c2onc(C)c2C(=O)NCc2ccc3c(c2)OCO3)cc1` stands “inactive”; under `Cc1ccc(F)c(OCC(=O)c2ccc3c(c2)N(CCCC(=O)NCC2CCCO2)C(=O)CO3)c1` (stereo not given), “inactive”; under `C=C[C@H]1CN2CC[C@H]1C[C@@H]2CNCc1ccc(C(F)(F)F)cc1`, 2.24 µM (active).
Regarding `Cc1ccc(C2CC(=O)Nc3c2c(C2CC2)nn3C)c(C)c1F` (stereo not given), the Potency entry was “inactive”.
On to `COc1ccc(-c2cc(N3CCC(NC(=O)c4ccc5c(c4)OCO5)CC3)n[nH]2)cc1`, for which the Potency entry was “inactive”.
The same measure, in the same setting: under `CCCCN(C)CCNC(=O)C1CCCN(S(=O)(=O)c2cccc3nsnc23)C1` (stereo not given) stands 5.01 µM (active); under `CCC(CC)C(=O)N1CC(C(=O)N(C)C)C2(CCOCC2)C1` (stereo not given), “inactive”.
In the case of `CC1Oc2ccc(NC(=O)c3ccc([N+](=O)[O-])cc3)cc2CN(Cc2ccccc2)C1=O` (stereo not given), the Potency result was “inactive”.
As for `Cc1ccc(S(=O)(=O)NC[C@H]2C[C@@H]3CCN2C[C@@H]3CN2CCN(c3ncccn3)CC2)cc1`, the Potency result is “inactive”.
Turning to `Cc1ccc(CNC(=O)c2ccc(OC3CCN(S(C)(=O)=O)CC3)c(Cl)c2)s1`, the Potency entry was “inactive”.

(Values after PubChem BioAssay AID1347417 (National Center for Advancing Translational Sciences (NCATS), 2020).)
